Screening data from PubChem BioAssay.
MITF inh – human MITF inhibition, primary screen | O75030 | AlphaScreen MITF homodimerization, bead proximity signal | inhibition, % at 2.6 µM | hit rate 0.91% among 650,000; in the data active = inhibition above about 50%;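 note: 0% = vehicle wells with protein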
TEAD-YAP block – TEAD-YAP interaction inhibition. HEK-TIYL cells, TEAD-Gal4/YAP UAS-luciferase luminescence. inhibition, % at 9.12 µM. hit rate 1.4% among 640,000. AID 1259422; in the data active = inhibition above about 32%;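 note: 0% = median of test compound wells and 100% = reference inhibitor wells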
FBW7 activator – activators of human E3 ligase FBW7; AlphaScreen FBW7–phospho-cyclin E peptide binding, activator screen; normalized activity (activation), % at 26.1 µM; hit rate 0.13% among 650,000; AID 1259310; in the data active = normalized activity above about 1.9%;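 note: purified mutant Fbw7 with reduced substrate affinity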
Target sequence (Q969H0 whole entry, looked up): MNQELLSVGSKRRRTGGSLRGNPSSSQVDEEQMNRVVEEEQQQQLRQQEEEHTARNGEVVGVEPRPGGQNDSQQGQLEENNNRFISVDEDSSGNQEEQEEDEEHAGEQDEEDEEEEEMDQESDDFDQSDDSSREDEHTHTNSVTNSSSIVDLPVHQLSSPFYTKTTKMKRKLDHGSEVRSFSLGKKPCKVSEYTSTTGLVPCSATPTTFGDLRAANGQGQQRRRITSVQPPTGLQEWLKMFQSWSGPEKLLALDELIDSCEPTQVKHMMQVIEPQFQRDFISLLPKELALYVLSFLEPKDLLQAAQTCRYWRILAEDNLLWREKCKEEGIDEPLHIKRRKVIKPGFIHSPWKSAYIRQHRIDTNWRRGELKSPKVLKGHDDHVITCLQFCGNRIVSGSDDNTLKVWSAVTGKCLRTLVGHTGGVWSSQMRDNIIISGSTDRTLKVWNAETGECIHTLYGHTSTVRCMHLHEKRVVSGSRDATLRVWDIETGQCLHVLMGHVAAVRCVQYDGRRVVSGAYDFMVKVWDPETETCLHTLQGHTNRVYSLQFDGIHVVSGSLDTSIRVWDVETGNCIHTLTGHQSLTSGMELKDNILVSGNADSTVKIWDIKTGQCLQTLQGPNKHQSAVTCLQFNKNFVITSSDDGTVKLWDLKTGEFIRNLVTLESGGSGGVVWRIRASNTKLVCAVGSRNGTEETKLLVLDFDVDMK
GPR151 activ – activates the human receptor GPR151; PathHunter beta-arrestin GPR151 cells, luminescence; activation, % at 11.2 µM; hit rate 1% among 650,000; AID 1508602; in the data active = activation above about 4.9%;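 note: 0% = median of compound wells and 100% = cells with positive control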
An asterisk follows results filed as active. The list is not random: actives were taken first. Their share in the collection is about 3.5%.

SMILES | MITF inh | TEAD-YAP block | FBW7 activator | GPR151 activ
CCc1nc2sc(C(c3ccc(OC)c(OC)c3)N3CCCCC3)c(O)n2n1 (stereo unspecified) | -12.8 | -2.1 | 0.2 | 0.0
CCC1=N/C(=C/c2ccc(Cl)cc2Cl)C(=O)O1 | 4.5 | 3.0 | 0.0 | 1.0
NC(=O)c1ccccc1Nc1cc(NC(=O)Cc2ccc([N+](=O)[O-])cc2)ncc1C(F)(F)F | 1.8 | 96.2* | 0.0 | 1.0
Cc1ccc(N2C(=O)C(Cl)=C(N(C)c3ccccc3)C2=O)cc1 | 19.3 | 52.4* | 0.0 | -0.1
CCC(=O)NC(c1nnc2n1CCN(Cc1ccc(OC)c(C)c1)CC2)C(C)C (stereo unspecified) | -3.7 | 0.8 | 0.1 | 0.4
CC(C)Oc1ccc(CNCCC2(c3ccccc3)CCOC(C)(C)C2)cc1 (stereo unspecified) | 8.7 | 1.1 | 0.2 | -0.8
NC(=S)N/N=C/c1cc([N+](=O)[O-])ccc1O | 100.1* | -6.1 | -1.2 | -1.8
O=C(N/N=C\c1ccc([N+](=O)[O-])s1)c1cncc(Br)c1 | 10.0 | 64.8* | -0.4 | -0.6
Cc1ccc(C(C)(C)C)cc1SCC(=O)Nc1cc(C(N)=O)cc(C(N)=O)c1 | 15.0 | 0.4 | 0.7 | 2.1
CCCN1C(=O)COc2ccc(-c3csc(NC(=O)C(CC)CC)n3)cc21 | 2.7 | 31.9* | 0.1 | -0.3
CCOC(=O)CN(Cc1ccccc1)c1ccnc(Nc2ccc(-n3nc(C)nc3C)cc2)n1 | -0.3 | 52.6* | -0.2 | 0.6
COc1ccc(C(=O)Nn2c(SCc3ccc(C)cc3)nc3ccccc3c2=O)cc1 | -3.3 | 38.0* | -0.1 | 2.1
COc1ccc2c(c1)C(=O)NC2CC(=O)NC1(c2ccccc2OC)CCCC1 (stereo unspecified) | 9.3 | 48.9* | -0.1 | 1.0
C(=N\Nc1ccccn1)/c1sc(N2CCCCC2)nc1-c1cccs1 | 5.0 | 67.1* | 0.2 | -0.8
O=c1oc2cc(O)ccc2cc1-c1nc(-c2ccccc2)cs1 | 4.5 | -1.2 | 0.4 | -1.0
O=C(CN1CCC(N2CCCCC2)CC1)N(c1ccccc1)c1ccc(O)cc1 | 8.9 | -3.3 | 0.0 | -0.5
CN1CCN(C(=O)c2ccc(-c3nc(NCc4nc5ccccc5[nH]4)c4ncn(-c5ccsc5)c4n3)cc2)CC1 | -6.5 | 58.5* | 0.3 | -1.1
Cc1ccc(-c2c(C#N)c(SCc3ccc(Cl)c(Cl)c3)nc3c2CCCC3)cc1 | 2.7 | 0.2 | -0.1 | 0.6
CCC(C)NC(=O)c1cn(C2CCCCC2)c(=O)c2c1c1ccccc1n2C (stereo unspecified) | 13.7 | 4.4 | 2.3* | 1.2
O=C(c1ccccc1)c1cccn1CC(=O)N1CCOCC1 | 13.8 | 9.8 | 0.0 | 0.1
COc1ccc(C(=O)/C(=C/N2C=CC=CC2=C(C#N)C#N)c2ccco2)cc1 | 13.7 | 47.6* | 0.1 | -3.1
Cc1ccc2nc(NC(=O)C3=COCCO3)sc2c1 | 9.4 | 65.7* | 0.3 | -10.8
CCOC(=O)C1CCCN(S(=O)(=O)c2cc(C(=O)Nc3ccc(Oc4ccccc4)cc3)ccc2F)C1 (stereo unspecified) | 7.8 | 53.4* | 0.1 | -0.7
COc1ccc(Cn2nnnc2C(c2ccccn2)N2CCc3ccccc3C2)cc1 (stereo unspecified) | 25.0 | 0.7 | -0.2 | 0.4
Cc1ncn(-c2ccc(Nc3nccc(-c4ccc(N5CCCC(CO)C5)c(C#N)c4)n3)cc2)n1 (stereo unspecified) | 8.5 | 46.5* | 0.2 | 2.8
SMILES | MITF inh | TEAD-YAP block | FBW7 activator | GPR151 activ
Oc1cccc2ccc(/C=C/c3ccc(Cl)cc3)nc12 | 4.6 | 46.2* | 0.1 | -2.1
COc1ccc(O)c(/C=N/NC(=O)CNc2cccc(C)c2)c1 | -1.8 | 7.7 | 0.0 | -0.1
CC(C)c1ccc(N(CC(=O)N2CCN(c3ccc(F)cc3)CC2)S(C)(=O)=O)cc1 | 1.4 | 0.7 | -0.1 | 2.7
O=C(CCCOc1ccc(Cl)cc1Cl)Nc1ncn[nH]1 | -9.6 | -6.8 | -0.1 | -0.5
CCC(C)(C)n1nnnc1C(c1ccc(F)cc1)N1CCC(C)CC1 (stereo unspecified) | -6.7 | 0.9 | 0.1 | -1.4
O=C(Nc1ccc(N2CCOCC2)cc1)c1cccc(Cl)n1 | 12.3 | 60.4* | 0.0 | -10.7
Cc1ncn(-c2ccc(Nc3nccc(-c4cc(C#N)cc(NC(C)C)c4)n3)cc2)n1 | 13.4 | 10.1 | 0.1 | 1.0
N#CC1=C(N)OC2=C(C(=O)CC(c3ccccc3)C2)C1c1c(Cl)cccc1[N+](=O)[O-] (stereo unspecified) | 12.3 | 41.3* | 1.1 | -0.8
COc1ccc(C(=O)/C=C\Nc2cccc(C(=O)O)c2)cc1 | 1.1 | 40.7* | 0.1 | -6.4
Cc1cc(C(F)(F)F)nc(SCc2ccc(C(=O)NNC(=O)c3ccccc3C)o2)n1 | 0.4 | 38.0* | 0.0 | -0.6
Cc1ccc2oc(-c3ccc(N)cc3O)nc2c1 | -8.0 | 41.3* | -0.2 | -0.9
Brc1ccc(-n2cc(-c3ccccc3)c3c(NCc4ccco4)ncnc32)cc1 | 23.3 | -9.6 | 0.8 | 2.9
CC1=C(C(=O)Nc2ccc(Br)cn2)C(c2cccs2)C2=C(CC(C)(C)CC2=O)N1 (stereo unspecified) | -0.5 | 35.3* | 0.1 | 0.0
Cc1ccc(/C=N/NC(=O)COc2ccc(Cl)cc2)o1 | 21.4 | 5.8 | 0.1 | -0.7
COc1ccc(Nc2nccc(-c3cncc(N4CCOCC4)c3)n2)cc1 | 3.1 | 61.1* | 0.6 | -0.2
O=C(N(Cc1ccc(Cl)cc1Cl)c1cccc([N+](=O)[O-])c1)C(F)(F)F | 7.7 | 3.7 | 0.0 | 0.9
NCCCC[C@@H]1NC(=O)[C@H]2CN(Cc3ccc4ncccc4c3)CCN2C1=O | 6.7 | -3.2 | 0.8 | 0.1
CCOc1cc(/C=C2/N=C(c3cccs3)OC2=O)ccc1OS(C)(=O)=O | 0.7 | 6.5 | -0.1 | -0.7
CCN(CC)C(=O)C1CCCN(c2nc(N)c3ncn(CCN4CCCC4=O)c3n2)C1 (stereo unspecified) | 12.4 | 1.4 | 0.1 | -1.0
N#Cc1cc([N+](=O)[O-])ccc1NC(=O)COC(=O)/C=C/c1ccc2c(c1)OCO2 | -1.3 | -7.6 | -0.2 | 0.8
Cc1ccsc1/C=C1\S/C(=N/c2nccs2)NC1=O | -10.2 | 37.5* | -1.3 | -4.8
Cc1cc(C(=O)Nc2ccc(S(=O)(=O)N3CCCC3)cc2)ccc1[N+](=O)[O-] | 11.7 | 3.6 | 0.1 | 0.0
Cc1ccnc(NC(=O)c2cc3ccccc3o2)c1 | 3.5 | 55.8* | 0.5 | -8.3
CC(C)c1nnc(C2CCN(C(=O)NCc3cccc4ccccc34)CC2)o1 | -2.3 | -3.4 | 2.0* | 3.9
Cc1cc(=O)n2nc(N3CCCC(C(=O)N4CCN(c5ccccc5)CC4)C3)sc2n1 (stereo unspecified) | 10.3 | 2.5 | 0.2 | -0.4
COC(=O)c1ccc(CC2CCCC2=O)o1 (stereo unspecified) | 3.2 | -1.0 | -0.2 | 0.0
CCCCCCNc1nc(Cl)nc(Nc2ccc(I)cc2)n1 | -9.7 | -3.2 | -0.1 | 2.6
COc1ccc(C2C(C(=O)OCCc3ccccc3)=C(C)NC3=C2C(=O)CC(c2ccccc2)C3)cc1 (stereo unspecified) | 7.3 | 0.4 | 1.7 | 0.7
Cc1cccc(Nc2nc(NCc3ccco3)c3ccccc3n2)c1 | -0.7 | 60.0* | -0.1 | -0.1
